Measurements from PubChem BioAssay (NCI).
About 79,000 compounds went through this panel and 15% of them were active in at least one assay; those are over-represented in the sample as a whole. The source made the active and inactive calls. Rule as the data show it: active = growth inhibition above about 70%; inactive = the rest.

Assay: NCI Yeast Anticancer Drug Screen. Data for the sgs1 mgt1 strain (AID 161);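 also: 0% = growth of cultures given vehicle only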
Conditions: S. cerevisiae sgs1 mgt1 strain, at 50.0 µM, stronger effect = higher value
In short: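 Inhibition of yeast growth, normalised to vehicle-treated controls, is reported for a strain bearing genetic alterations in DNA damage repair.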

Structure (SMILES)	growth inhibition
Oc1ccc(-c2nc(-c3ccccc3)c(-c3ccccc3)[nH]2)cc1	-1.1% (inactive)
O=C1c2ccccc2C(=O)N1CC1CO1 (stereo not given)	0.5% (inactive)
C[N+]1(C)C/C(=C\c2ccc(O)cc2)C(=O)/C(=C/c2ccc(O)cc2)C1	4.05% (inactive)
O=C(O)C(CCl)c1ccccc1 (stereo not given)	0.4% (inactive)
O=C(c1ccccc1)c1c(-c2ccccc2)sc2nc3ccccc3nc12	3.2% (inactive)
CC(C(=O)c1ccccc1)N(C)c1ccccc1 (stereo not given)	-3.1% (inactive)
COc1cc(NCCNCC(C)(C)C)c2ncccc2c1	22.1% (inactive)
NC(Cc1ccc(S(=O)(=O)O)cc1)C(=O)NC(CCCCNC(=O)NCCCCC(NC(=O)C(N)Cc1ccc(S(=O)(=O)O)cc1)C(=O)NC(Cc1ccc(S(=O)(=O)O)cc1)C(=O)O)C(=O)NC(Cc1ccc(S(=O)(=O)O)cc1)C(=O)O (stereo not given)	8.45% (inactive)
O=C1C=C(c2ccccc2)C(O)(c2ccccc2)/C1=C/C=C/c1ccccc1 (stereo not given)	6.5% (inactive)
COc1ccc2[nH]c3c4c(c(C)cc3c2c1)OC(C)(C)C=C4	-4.05% (inactive)
CN1c2cccc3cccc(c23)NC12CCCCC2	-10.8% (inactive)
CSC1=Nc2cc3c(cc2C(=O)N2C[C@H](O)CC12)OCO3 (stereo not given in full)	-10.9% (inactive)
CC(C)(CCN(CC(=O)O)CC(=O)O)[N+](=O)[O-]	3.65% (inactive)
NC(CC(=O)Nc1ccc(Cl)cc1)=Nc1ccccc1	-11.2% (inactive)
COc1ccc2c(c1)C(O)C(NCc1ccccc1)C2 (stereo not given)	-0.45% (inactive)
O=[N+]([O-])CC1=CCCCC1	25.9% (inactive)
COC(=O)C(CC12CC3CC(CC(C3)C1)C2)NC(=O)C(N)CC(=O)O (stereo not given)	-23.8% (inactive)
O=C1C(n2ccc(=O)[nH]c2=O)CCN1CCCl (stereo not given)	2.65% (inactive)
CC(=O)Nc1ccc(S(=O)(=O)Oc2noc3ccc(Br)cc23)cc1	-23% (inactive)
Cc1ccc(CCS(=O)(=O)N=[N+]=[N-])cc1	-8.95% (inactive)

Structure (SMILES)	growth inhibition
Cc1ccccc1S(=O)(=O)Nn1cnc2ccc(S(=O)(=O)Nc3ccc(Cl)cc3)cc2c1=O	40.6% (inactive)
COc1cc(C2c3cc4c(cc3OC3(OC)COC(=O)C23)OCO4)cc(OC)c1OC (stereo not given)	4.9% (inactive)
CC1CN=C(N(C(=O)Nc2ccc(Cl)c(Cl)c2)c2ccccc2)S1 (stereo not given)	-5.7% (inactive)
CC(=O)c1ccco1	-5.15% (inactive)
C/C(CC1CCCCC1)=N\NC(N)=O	-5.8% (inactive)
O=C(N/N=C\c1cccc2c([N+](=O)[O-])cccc12)Nc1ccccc1	-21.9% (inactive)
COc1cc(OC)c(NC(N)=O)cc1Cl	3.55% (inactive)
NC(=O)CCCC(C(N)=O)(c1ccccc1)c1ccccc1	3.25% (inactive)
Cn1cnc([N+](=O)[O-])c1Sc1nccn1-c1ccccc1	-7.8% (inactive)
O=[N+]([O-])c1cnc(/C=[N+](\[O-])C2CCCCC2)n1CCO	-0.3% (inactive)
O=C(O)CCCCCC1=CCCCC1	20.9% (inactive)
CC(C)(C)c1cc(C2OC(N)=C(O)C2=O)cc(C(C)(C)C)c1O (stereo not given)	24.7% (inactive)
CCN(CC)Cc1cc(N)cc(N=Nc2ccc3c(c2)c2ccccc2n3CC)c1O	12.4% (inactive)
O=C(CCCC(=O)Nc1cccc([N+](=O)[O-])c1)CC(=O)c1ccc([N+](=O)[O-])cc1	-8.2% (inactive)
Cc1ccc(S(=O)(=O)CCC(=O)c2ccccc2)cc1	0.95% (inactive)
CC(C)(O)C(Cc1ccccc1)c1ccccc1 (stereo not given)	-16.1% (inactive)
CC(=O)OC(C)CCl (stereo not given)	-34% (inactive)
NCCCCCS(=O)(=O)O	-0.85% (inactive)
CC1=NNC(=O)CC1C(O)c1ccccc1 (stereo not given)	-12.1% (inactive)
Cc1ccc(S(=O)(=O)Nc2ccc(S(C)(=O)=O)cc2)cc1	-5.6% (inactive)

Assay: NCI Yeast Anticancer Drug Screen. Data for the cln2 rad14 strain (AID 165);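 also: 0% = growth equal to vehicle treated cultures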
Conditions: S. cerevisiae cln2 rad14 strain, at 50.0 µM, stronger effect = higher value
In short: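 The screen exposed genetically defined yeast (cln2 rad14) to test compounds and scored growth inhibition relative to vehicle-treated controls.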

Structure (SMILES)	growth inhibition
Oc1ccc(-c2nc(-c3ccccc3)c(-c3ccccc3)[nH]2)cc1	-46.3% (inactive)
O=C1c2ccccc2C(=O)N1CC1CO1 (stereo not given)	-7.7% (inactive)
C[N+]1(C)C/C(=C\c2ccc(O)cc2)C(=O)/C(=C/c2ccc(O)cc2)C1	-6% (inactive)
O=C(O)C(CCl)c1ccccc1 (stereo not given)	-17.1% (inactive)
O=C(c1ccccc1)c1c(-c2ccccc2)sc2nc3ccccc3nc12	29.1% (inactive)
CC(C(=O)c1ccccc1)N(C)c1ccccc1 (stereo not given)	-36.8% (inactive)
COc1cc(NCCNCC(C)(C)C)c2ncccc2c1	11.8% (inactive)
NC(Cc1ccc(S(=O)(=O)O)cc1)C(=O)NC(CCCCNC(=O)NCCCCC(NC(=O)C(N)Cc1ccc(S(=O)(=O)O)cc1)C(=O)NC(Cc1ccc(S(=O)(=O)O)cc1)C(=O)O)C(=O)NC(Cc1ccc(S(=O)(=O)O)cc1)C(=O)O (stereo not given)	-8.65% (inactive)
O=C1C=C(c2ccccc2)C(O)(c2ccccc2)/C1=C/C=C/c1ccccc1 (stereo not given)	-12.2% (inactive)
COc1ccc2[nH]c3c4c(c(C)cc3c2c1)OC(C)(C)C=C4	-43.3% (inactive)
CN1c2cccc3cccc(c23)NC12CCCCC2	-62.2% (inactive)
CSC1=Nc2cc3c(cc2C(=O)N2C[C@H](O)CC12)OCO3 (stereo not given in full)	-34.2% (inactive)
CC(C)(CCN(CC(=O)O)CC(=O)O)[N+](=O)[O-]	-69.8% (inactive)
NC(CC(=O)Nc1ccc(Cl)cc1)=Nc1ccccc1	-10.3% (inactive)
COc1ccc2c(c1)C(O)C(NCc1ccccc1)C2 (stereo not given)	-9.9% (inactive)
O=[N+]([O-])CC1=CCCCC1	4.05% (inactive)
COC(=O)C(CC12CC3CC(CC(C3)C1)C2)NC(=O)C(N)CC(=O)O (stereo not given)	15.9% (inactive)
O=C1C(n2ccc(=O)[nH]c2=O)CCN1CCCl (stereo not given)	-23.5% (inactive)
CC(=O)Nc1ccc(S(=O)(=O)Oc2noc3ccc(Br)cc23)cc1	-4.5% (inactive)
Cc1ccc(CCS(=O)(=O)N=[N+]=[N-])cc1	-53.8% (inactive)

Structure (SMILES)	growth inhibition
Cc1ccccc1S(=O)(=O)Nn1cnc2ccc(S(=O)(=O)Nc3ccc(Cl)cc3)cc2c1=O	6.95% (inactive)
COc1cc(C2c3cc4c(cc3OC3(OC)COC(=O)C23)OCO4)cc(OC)c1OC (stereo not given)	-13.9% (inactive)
CC1CN=C(N(C(=O)Nc2ccc(Cl)c(Cl)c2)c2ccccc2)S1 (stereo not given)	23.8% (inactive)
CC(=O)c1ccco1	-43% (inactive)
C/C(CC1CCCCC1)=N\NC(N)=O	13.2% (inactive)
O=C(N/N=C\c1cccc2c([N+](=O)[O-])cccc12)Nc1ccccc1	2.6% (inactive)
COc1cc(OC)c(NC(N)=O)cc1Cl	9.75% (inactive)
NC(=O)CCCC(C(N)=O)(c1ccccc1)c1ccccc1	-11.2% (inactive)
Cn1cnc([N+](=O)[O-])c1Sc1nccn1-c1ccccc1	22.2% (inactive)
O=[N+]([O-])c1cnc(/C=[N+](\[O-])C2CCCCC2)n1CCO	13.7% (inactive)
O=C(O)CCCCCC1=CCCCC1	19.2% (inactive)
CC(C)(C)c1cc(C2OC(N)=C(O)C2=O)cc(C(C)(C)C)c1O (stereo not given)	13.8% (inactive)
CCN(CC)Cc1cc(N)cc(N=Nc2ccc3c(c2)c2ccccc2n3CC)c1O	27.7% (inactive)
O=C(CCCC(=O)Nc1cccc([N+](=O)[O-])c1)CC(=O)c1ccc([N+](=O)[O-])cc1	-4.15% (inactive)
Cc1ccc(S(=O)(=O)CCC(=O)c2ccccc2)cc1	1.3% (inactive)
CC(C)(O)C(Cc1ccccc1)c1ccccc1 (stereo not given)	-2.1% (inactive)
CC(=O)OC(C)CCl (stereo not given)	2.6% (inactive)
NCCCCCS(=O)(=O)O	4.05% (inactive)
CC1=NNC(=O)CC1C(O)c1ccccc1 (stereo not given)	3% (inactive)
Cc1ccc(S(=O)(=O)Nc2ccc(S(C)(=O)=O)cc2)cc1	-36.4% (inactive)
